Among the data in PubChem BioAssay (EPA / NIEHS) are outcome and AC50 values, retold here.

Where “and” joins values, the source holds several entries; their conditions need not be identical. Identical values can stand only once. Results filed as inconclusive are left out. Calls of active or inactive are those of the source. The calls were made as follows, unless noted: active = hit-call score of the fitted dose curve at least 0.9, where 1 is the maximum; inactive = score below 0.9.

Read-out in assay [1]: Tumor necrosis factor receptor 1 (TNFRSF1A), TNFRSF1A (gene 7132)
The experiment in a line: LTEA_HepaRG_TNFRSF1A: Life Technologies and Expression Analysis (LTEA) Assay for Tumor necrosis factor receptor 1 (TNFRSF1A) using HepaRG (AID 2283535). The conditions noted are these: mRNA level, 48 h; actives raise or lower the signal. A digest of the protocol:
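Differentiated human HepaRG cells were exposed in duplicate for 48 h in serum-free induction medium to eight concentrations (top 100 uM, half-log steps, 0.5% DMSO). TNFRSF1A mRNA was quantified by qRT-PCR, normalized to ACTB, GAPDH and POLR2A, then fitted bidirectionally against DMSO.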

Read-out in assay [2]: Thyroid Hormone Responsive (THRSP), THRSP (gene 7069)
In words: LTEA_HepaRG_THRSP: Life Technologies and Expression Analysis (LTEA) Assay for Thyroid Hormone Responsive (THRSP) using HepaRG (AID 2283536). The conditions noted are these: mRNA level, 48 h; actives raise or lower the signal. The gist of the method:
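Cell model: human HepaRG, approx. 100,000 cells/well, 0.5% DMSO vehicle. Exposure lasts 48 h; phenobarbital 1 mM serves as induction positive control. Gene expression is measured by qRT-PCR against three endogenous control genes.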

Read-out in assay [3]: Cellular tumor antigen p53 (Homo sapiens) (UniProt P04637)
The experiment in a line: LTEA_HepaRG_TP53: Life Technologies and Expression Analysis (LTEA) Assay for Tumor Protein P53 (TP53) using HepaRG (AID 2283537). The conditions noted are these: mRNA level, 48 h; actives raise or lower the signal. A digest of the protocol:
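Read-out is TP53 transcript level by microfluidic qRT-PCR, normalised to three housekeeping genes and fitted bidirectionally against DMSO. Human HepaRG cells received compounds for 48 h, highest concentration 100 uM.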

Read-out in assay [4]: UDP glucuronosyltransferase (UGT1A1), UGT1A1 (gene 54658)
In words: LTEA_HepaRG_UGT1A1: Life Technologies and Expression Analysis (LTEA) Assay for UDP glucuronosyltransferase (UGT1A1) using HepaRG (AID 2283538). The note with it: mRNA level, 48 h; actives raise or lower the signal. The gist of the method:
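UGT1A1 transcript level, measured by qRT-PCR with three housekeeping genes for normalization, after 48 h treatment of human HepaRG cells (0.5% DMSO, duplicates, up to 100 uM, half-log steps, 8 points). Curves fit both directions against DMSO baseline.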

Read-out in assay [5]: UDP glucuronosyltransferase (UGT1A6), UGT1A6 (gene 54578)
In words: LTEA_HepaRG_UGT1A6: Life Technologies and Expression Analysis (LTEA) Assay for UDP glucuronosyltransferase (UGT1A6) using HepaRG (AID 2283539). The note with it: mRNA level, 48 h; actives raise or lower the signal. The gist of the method: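 Human HepaRG cells were dosed for 48 h in serum-free induction medium with 0.5% DMSO vehicle, eight-point half-log series from 100 uM, in duplicate. UGT1A6 mRNA was measured by qRT-PCR, normalized to ACTB, GAPDH, POLR2A, and fitted bidirectionally against DMSO.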

Read-out in assay [6]: X-box binding protein 1 (XBP1), XBP1 (gene 7494)
The experiment in a line: LTEA_HepaRG_XBP1: Life Technologies and Expression Analysis (LTEA) Assay for X-box binding protein 1 (XBP1) using HepaRG (AID 2283540). The note with it: mRNA level, 48 h; actives raise or lower the signal. The gist of the method:
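Differentiated human HepaRG cells in serum-free induction medium were exposed in duplicate for 48 h to eight half-log concentrations up to 100 uM in 0.5% DMSO. XBP1 mRNA was quantified by qRT-PCR, normalised to ACTB, GAPDH and POLR2A, with bidirectional fitting against DMSO.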

A short description of assay [7]: LTEA_HepaRG_LDH_cytotoxicity: Cytotoxicity Assessment in the Life Technologies and Expression Analysis (LTEA) Assay (AID 2283563; active = hit-call score of the fitted dose curve at least 0.9, where 1 is the maximum;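 as to AC50: LDH activity released into spent culture medium as a marker of cell death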). The gist of the method: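 Differentiated human HepaRG cells, plated 48 h beforehand, were switched to serum-free induction medium and exposed for 48 h to eight half-log concentrations (top 100 uM) in 0.5% DMSO. LDH was measured in spent medium; activity was fitted relative to DMSO vehicle.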

Assay [8] is described as follows: ATG_XTT_Cytotoxicity: Cytotoxicity Assessment in the Attagene TRANS-FACTORIAL HepG2 Assay (AID 2283584; active = hit-call score of the fitted dose curve at least 0.9, where 1 is the maximum). A digest of the protocol:
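HepG2 human liver cells, transiently transfected with multiple GAL4-UAS reporter units, were dosed and read at 24 h by XTT as cell number. Loss of signal was fitted relative to DMSO negative control baseline.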

Assay [9] can be described thus: TOX21_p53_BLA_p2_viability: Viability Assessment in the Tox21 HCT-116 p53 Agonism Beta-lactamase Assay, Phase 2 (AID 2283591; active = hit-call score of the fitted dose curve at least 0.9, where 1 is the maximum;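 also: compound exposure lasted 16 h at 37 °C; actives lower the ATP signal meaning cytotoxicity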). The gist of the method:
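HCT-116 p53-bla cells (4000/well) rested 5 h at 37C, then received compounds in DMSO (217-fold dilution) for 16 h at 37C, 5% CO2. After the CCF4 read, CellTiter-Glo was added; ATP luminescence was read after 30 min at room temperature.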

Assay [10] has as its target Cellular tumor antigen p53 (Homo sapiens) (UniProt P04637). In words: TOX21_p53_BLA_p2_ratio: Tox21 HCT-116 p53 Agonism Beta-lactamase Assay, Ratio, Phase 2 (AID 2283592; active = hit-call score of the fitted dose curve at least 0.9, where 1 is the maximum). The gist of the method:
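Ratio endpoint: beta-lactamase cleavage of CCF4-AM, blue (460 nm) over green (530 nm). HCT116 reporter line; 16 h treatment, 37C; substrate 2 h RT.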

Sequence of Cellular tumor antigen p53 (Homo sapiens) (P04637 whole entry, looked up): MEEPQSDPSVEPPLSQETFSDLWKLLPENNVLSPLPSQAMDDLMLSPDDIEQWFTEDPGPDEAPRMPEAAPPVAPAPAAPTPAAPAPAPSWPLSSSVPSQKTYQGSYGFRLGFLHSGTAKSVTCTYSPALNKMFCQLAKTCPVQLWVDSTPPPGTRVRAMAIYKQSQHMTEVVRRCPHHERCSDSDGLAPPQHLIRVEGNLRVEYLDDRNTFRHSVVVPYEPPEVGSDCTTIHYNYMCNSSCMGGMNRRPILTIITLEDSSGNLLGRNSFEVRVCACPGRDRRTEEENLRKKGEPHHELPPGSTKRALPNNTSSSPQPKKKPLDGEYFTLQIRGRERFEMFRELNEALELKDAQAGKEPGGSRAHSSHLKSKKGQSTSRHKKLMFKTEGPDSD

On to `Cc1cn([C@H]2C[C@H](N=[N+]=[N-])[C@@H](CO)O2)c(=O)[nH]c1=O`, for which the result in assay [1], in assay [2], in assay [3], in assay [4], in assay [5] and in assay [6] was inactive. Also, the molecule was called inactive in assay [7], in assay [8], in assay [9] and in [10].
What is called AC50 is the concentration at which the activity in the assay is half-maximal. With `NC(=O)c1nc(-c2cccc(-c3cc(F)ccc3OCC(F)(F)C(F)(F)F)c2)n[nH]1`, the outcome in [1], in [2], in assay [3] and in assay [6] was inactive. Also, the AC50 in assay [4] was 15.8 µM (active); in assay [5], 50 µM (active); in assay [7] it was 76.1 µM (active); in assay [9] it was 65.9 µM (active); in assay [10], 79.6 µM (active).
Take `Cc1cccc2ccccc12`: the molecule was classed as inactive in assay [1], in assay [2], in [3], in assay [4], in assay [5] and in assay [6]. The outcome in assay [7], in assay [8], in assay [9] and in [10] was inactive.
`c1ccc2n[nH]nc2c1`: the molecule was called inactive in [1], in [2], in assay [3], in [4], in assay [5] and in assay [6]. The outcome in assay [7], in [8], in assay [9] and in assay [10] was inactive.
Take `O=c1[nH]sc2ccccc12`: the molecule was called inactive in [1], in [2], in [3], in assay [4], in assay [5] and in assay [6]. For the same molecule, the result in assay [7], in assay [8], in assay [9] and in assay [10] was inactive.
Take `C[C@]12CC[C@@H]3c4ccc(O)cc4CC[C@H]3[C@@H]1CC[C@H]2O`: the result in assay [1], in [2], in assay [3], in assay [5], in assay [6] and in assay [8] was inactive. Moreover, the result in assay [9] was inactive. Also, the AC50 in assay [4] is 2.42 µM (active); in assay [10], 15.9 µM (active).
Turning to `CC(O)CC(C)(C)O` (stereo not drawn), the molecule was called inactive in assay [1], in assay [2], in assay [3], in assay [4], in assay [5] and in assay [6]. The molecule was called inactive in [7], in assay [8] and in [10].
Take `O=CCCCC=O`: the molecule was classed as inactive in assay [1], in [2], in assay [3], in assay [4], in assay [5] and in assay [6]. Further, the result in assay [7], in assay [8], in assay [9] and in assay [10] was inactive.
For `COCC(C)OCC(C)OCC(C)O` (stereo not drawn), the molecule was called inactive in assay [1], in [2], in assay [3], in assay [4], in assay [5] and in assay [6]. Moreover, the molecule was called inactive in assay [7] and in assay [8].
With `O=C(OCCCCCCOC(=O)c1ccccc1)c1ccccc1`, the molecule was called inactive in assay [1], in [2], in assay [3], in assay [4], in [5] and in assay [7]. In assay [8], the call was inactive.
Turning to `CC(C)(c1cc(Br)c(O)c(Br)c1)c1cc(Br)c(O)c(Br)c1`, the molecule was called inactive in assay [1], in assay [2], in assay [5], in assay [6] and in assay [8]. In addition, the AC50 in assay [3] was 89.2 µM (active); in assay [4] it was 78.2 µM (active); in [7], 58.3 µM (active); in assay [9], 35.7 µM (active) and 46 µM (active); in assay [10] it was 54.6 µM (active) and 64.2 µM (active) and 60.5 µM (active).
On to `CCCC(=O)OCCC(C)C`, for which the molecule was called inactive in assay [1], in assay [2], in assay [3], in assay [4], in [5] and in assay [6]. The call in [7] and in [10] was inactive.
In the case of `CC/C(=C(/CC)c1ccc(O)cc1)c1ccc(O)cc1`, the AC50 was 93.8 µM (active) in assay [1]; 21.7 µM (active) in [2]; 93.9 µM (active) in [4]; 76.7 µM (active) in assay [5]; 89.9 µM (active) in assay [6]; 89.2 µM (active) in assay [7]. In addition, the AC50 in assay [9] was 62 µM (active) and 73.4 µM (active); in [10] it was 3.29 µM (active) and 5.64 µM (active). Besides, the call in assay [3] and in assay [8] was inactive.
On to `CC(C)(C)c1cc(/C=C2\SC(N)=NC2=O)cc(C(C)(C)C)c1O`, for which the AC50 in [1] was 15.8 µM (active); in assay [4], 93.5 µM (active); in assay [5] it was 22.1 µM (active); in assay [7], 37.3 µM (active); in assay [9], 77.9 µM (active); in [10], 50.7 µM (active). In addition, the outcome in assay [2], in [3] and in [6] was inactive.
Take `CC[C@H](NC(=O)c1cc(F)ccc1NS(=O)(=O)c1cccc2cccnc12)c1ccccc1`: the call in [1], in [2], in assay [3], in assay [6], in assay [7] and in [9] was inactive. Besides, the result in [10] was inactive. For the same molecule, the AC50 is 11.1 µM (active) in assay [4] and 47.8 µM (active) in assay [5].
Regarding `Cc1oc2c(NC(=O)c3c(Cl)cccc3Cl)cccc2c1C(C)(C)O`, the molecule was classed as inactive in [1], in assay [8], in assay [9] and in assay [10]. For the same molecule, the AC50 was 86.8 µM (active) in assay [2]; 82.1 µM (active) in [3]; 50 µM (active) in assay [4]; 46.9 µM (active) in assay [5]; 11.3 µM (active) in assay [6].
Consider `Cc1ncc(CO)c(CO)c1O`, for which the outcome in assay [1], in assay [2], in [3], in [4], in assay [5] and in assay [6] was inactive. Besides, the molecule was classed as inactive in assay [8], in assay [9] and in [10].
As for `CCCCCCCCCC(=O)O`, the call in [1], in assay [2], in [3], in [4], in assay [5] and in assay [6] was inactive. Further, the outcome in assay [7], in assay [8], in assay [9] and in assay [10] was inactive.
Regarding `CC1=CC(=O)/C(=C(/C)O)C(=O)O1`, the outcome in assay [1], in assay [2], in assay [3], in [4], in assay [5] and in assay [6] was inactive. Also, in assay [7], the molecule was called inactive.
